These results are taken from PubChem BioAssay (Tox21).

Inconclusive results are not listed. Activity calls are given as the source filed them. Unless noted, calls come from the whole dose curve; as a rule, active = well fitted curve in the direction sought with a large enough effect in the repeat runs; inconclusive = weak or mixed curves; inactive = no such curve, though single readings can be large; an effect the other way counts as inactive or inconclusive.

Assay [1] can be described thus: A CellTox Green Cytotoxicity Assay to monitor cytotoxicity in HepG2 cells - 0 hour (AID 1224882). Note: nearly all actives have a fitted effect of over 35% in size. Summed up:
(§1)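 Continuous culture of HepG2 cells with a membrane-impermeant DNA dye; rising fluorescence marks dead cells. Compound exposure lasted up to 40 h at 37 C, with reads every 8 h from 0 h.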

Assay [2] is described as follows: A CellTox Green Cytotoxicity Assay to monitor cytotoxicity in HepG2 cells - 32 hour (AID 1224883). Note: nearly all actives have a fitted effect of over 50% in size. Note: potency is the fitted concentration of half-maximal effect. Summed up:
as §1

Assay [3] is described as follows: qHTS RealTime-Glo MT Cell Viability Assay in HepG2 cells - 16 hour (AID 1224885). Note: nearly all actives have a fitted effect of over 50% in size. Summed up:
(§2)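 HepG2 suspension premixed with RealTime-Glo reagents is plated at 600 cells per well and left 5 h at 37 C/5% CO2. Compounds in DMSO then go in, and bioluminescence reflecting viable cell number is recorded over 40 h.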
On the technique in general: qHTS replaces the single test concentration by a dilution series.

Assay [4] in a line: qHTS RealTime-Glo MT Cell Viability Assay in HEK293 cells - 24 hour (AID 1224886). Note: top concentration of the series differs between compounds; nearly all actives have a fitted effect of over 50% in size. Summed up:
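Reads taken at 0, 8, 16, 24, 32 and 40 h from the same wells. HEK293 cells (600/well) carried RealTime-Glo reagents from seeding, with compound added after a 5 h settle at 37 C.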

Assay [5] in a line: qHTS RealTime-Glo MT Cell Viability Assay in HEK293 cells - 8 hour (AID 1224887). Note: top concentration of the series differs between compounds; nearly all actives have a fitted effect of over 50% in size. The method, boiled down: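 qHTS format; HEK293 cells with NanoLuc/prosubstrate reagent, 37 C/5% CO2 for 5 h pre-dosing; compounds 23 nL in DMSO; luminescence at each time point reflects viable cells.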
Assay [6] in a line: A CellTox Green Cytotoxicity Assay to monitor cytotoxicity in HEK293 cells - 16 hour (AID 1224888). Note: nearly all actives have a fitted effect of over 35% in size. Summed up:
(§3)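 Each value comes from one timepoint of a single continuous run in which HEK293 cells with CellTox Green were exposed to compound for up to 40 h at 37 C, dye fluorescence rising with cell death.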

Assay [7] in a line: qHTS RealTime-Glo MT Cell Viability Assay in HepG2 cells - 0 hour (AID 1224889). Note: nearly all actives have a fitted effect of over 50% in size. The method, boiled down: as §2
Assay [8] in a line: A CellTox Green Cytotoxicity Assay to monitor cytotoxicity in HepG2 cells - 8 hour (AID 1224890). Note: nearly all actives have a fitted effect of over 45% in size. The method, boiled down:
as §1

Assay [9] is described as follows: qHTS assay to identify small molecule antagonists of the estrogen receptor alpha (ER-alpha) signaling pathway using the BG1 cell line in the presence of 0.1 nM 17-beta-estradiol - cell viability counter screen (AID 1259241). Note: nearly all actives have a fitted effect of over 40% in size. Summed up:
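Measures cytotoxicity alongside the ER-alpha antagonist readout: VM7Luc4E2 cells, charcoal-stripped serum, 0.1 nM 17beta-estradiol final, 22 hr compound incubation at 37C, CellTiter-Fluor fluorescence.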

Assay [10] can be described thus: qHTS assay to identify small molecule antagonists of the androgen receptor (AR) signaling pathway using the MDA cell line in the presence of 0.5 nM R1881 - cell viability counter screen (AID 1259242). Note: nearly all actives have a fitted effect of over 45% in size. Summed up: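 Fluorescence from CellTiter-Fluor, which reports protease activity of live cells, was read 30 min after reagent addition to MDA-kb2 cells that had been incubated 16 hr with compound and 0.5 nM R1881.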

The target of assay [11] is Androgen receptor (Homo sapiens) (UniProt P10275). The experiment in a line: qHTS assay to identify small molecule antagonists of the androgen receptor (AR) signaling pathway using the MDA cell line in the presence of 0.5 nM R1881 (AID 1259243). Note: nearly all actives have a fitted effect of over 50% in size. The method, boiled down: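 Inhibition of R1881 (0.5 nM final) induced reporter signal was measured in human MDA-kb2 cells; note the MMTV promoter also responds to GR. Exposure lasted 16 hr at 37C.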

Assay [12] deals with Estrogen receptor (Homo sapiens) (UniProt P03372). The experiment in a line: qHTS assay to identify small molecule antagonists of the estrogen receptor alpha (ER-alpha) signaling pathway using the BG1 cell line in the presence of 0.1 nM 17-beta-estradiol (AID 1259244). Note: nearly all actives have a fitted effect of over 50% in size. Summed up: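 Quantitative high-throughput screen in VM7Luc4E2 cells: compound plus 0.1 nM E2 (final), 22 h, 37C, 5% CO2; ONE-Glo added, 30 min room temperature, luminescence measured.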

The nature of assay [13]: qHTS assay to identify small molecule phospholipidosis (PLD) inducers (AID 1259344; active = well fitted curve in the direction sought with a large enough effect; an effect the other way counts as inactive or inconclusive). The method, boiled down: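 Quantitative HTS in HepG2: compound plus LipidTOX Red dye for 24 h, paraformaldehyde fixation with Hoechst 33342, widefield high-content imaging; amiodarone as positive and DMSO as negative control.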
Assay [14] is described as follows: qHTS assay to identify small molecule HDAC inhibitors (AID 1259364). Note: nearly all actives have a fitted effect of over 45% in size. Note: potency is the fitted concentration of half-maximal effect. Summed up: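 Endogenous HDAC class I/II activity was measured in wild-type HCT-116 cells by HDAC-Glo luminescence after 2 h compound treatment.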
Assay [15] in a line: qHTS assay to identify small molecule HDAC inhibitors - cell viability counter screen (AID 1259365). Summed up:
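Following a 2hr exposure of overnight-plated wild-type HCT-116 cells to DMSO-delivered compounds, CellTiter-Glo was added and luminescence recorded after 30min at room temperature.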

A short description of assay [16]: qHTS assay to identify small molecule agonists of the sonic hedgehog signaling (Shh) pathway - cell viability counter screen (AID 1259366). Note: nearly all actives have a fitted effect of over 50% in size. Summed up:
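After a 4hr attachment at 37C, NIH/3T3 cells bearing an integrated Gli1-driven luciferase reporter were dosed with compounds. Treatment lasted 24hr, with the final hour including CellTiter-Fluor for a fluorescence viability measurement.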

Assay [17] is described as follows: qHTS assay to identify small molecule antagonists of the sonic hedgehog signaling (Shh) pathway - cell viability counter screen (AID 1259367). Note: nearly all actives have a fitted effect of over 55% in size. The method, boiled down:
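Seed 3T3 Gli1-Luc cells at 2,000 per well; incubate 4 hr; add compound in DMSO, then conditioned medium; incubate at 37C with 5% CO2; add CellTiter-Fluor after 23 hr; read fluorescence 1 hr later.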

The nature of assay [18]: qHTS assay to identify small molecule agonists of the sonic hedgehog signaling (Shh) pathway (AID 1259368; calls by dose curve;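 note: NIH/3T3-derived 3T3Gli1-Luc cells carrying a stable Gli1-driven firefly luciferase reporter; series mostly up to about 92 µM; nearly all actives have a fitted effect of over 15% in size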). The method, boiled down:
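Luminescent signal was taken as a measure of Gli1-controlled luciferase expression in stably transfected NIH/3T3-derived cells that had been treated for 24 hr with compounds delivered in DMSO.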

Assay [19] can be described thus: qHTS assay to identify small molecule antagonists of the sonic hedgehog signaling (Shh) pathway (AID 1259369; calls by dose curve; note: nearly all actives have a fitted effect of over 45% in size). The method, boiled down: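 Screening used 3T3Gli1-Luc cells at 2,000 per well, compounds delivered in DMSO, and conditioned medium as agonist stimulus; plates incubated 24hr at 37 C and 5% CO2 before a 30min luciferase step.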
Assay [20] is described as follows: A CellTox Green Cytotoxicity Assay to monitor cytotoxicity in HEK293 cells - 8 hour (AID 1224884). Note: nearly all actives have a fitted effect of over 35% in size. Summed up: as §3

Chain of Estrogen receptor (Homo sapiens) (P03372 whole entry, looked up): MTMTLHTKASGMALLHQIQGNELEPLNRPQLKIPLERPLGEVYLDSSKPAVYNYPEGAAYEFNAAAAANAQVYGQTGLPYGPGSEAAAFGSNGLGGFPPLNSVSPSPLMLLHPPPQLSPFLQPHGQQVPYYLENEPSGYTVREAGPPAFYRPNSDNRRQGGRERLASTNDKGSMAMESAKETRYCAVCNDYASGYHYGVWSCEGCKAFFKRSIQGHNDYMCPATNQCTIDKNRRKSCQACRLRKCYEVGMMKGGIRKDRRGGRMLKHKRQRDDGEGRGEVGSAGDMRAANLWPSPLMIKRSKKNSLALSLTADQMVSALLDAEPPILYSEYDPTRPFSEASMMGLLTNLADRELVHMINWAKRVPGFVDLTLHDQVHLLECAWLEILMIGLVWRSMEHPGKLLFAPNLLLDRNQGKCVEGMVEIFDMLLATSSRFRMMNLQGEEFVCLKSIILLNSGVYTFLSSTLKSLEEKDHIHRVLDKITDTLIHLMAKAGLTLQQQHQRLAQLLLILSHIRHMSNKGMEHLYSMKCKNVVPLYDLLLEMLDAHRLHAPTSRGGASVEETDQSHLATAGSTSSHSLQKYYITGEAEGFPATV
Chain of Androgen receptor (Homo sapiens) (P10275 whole entry, looked up): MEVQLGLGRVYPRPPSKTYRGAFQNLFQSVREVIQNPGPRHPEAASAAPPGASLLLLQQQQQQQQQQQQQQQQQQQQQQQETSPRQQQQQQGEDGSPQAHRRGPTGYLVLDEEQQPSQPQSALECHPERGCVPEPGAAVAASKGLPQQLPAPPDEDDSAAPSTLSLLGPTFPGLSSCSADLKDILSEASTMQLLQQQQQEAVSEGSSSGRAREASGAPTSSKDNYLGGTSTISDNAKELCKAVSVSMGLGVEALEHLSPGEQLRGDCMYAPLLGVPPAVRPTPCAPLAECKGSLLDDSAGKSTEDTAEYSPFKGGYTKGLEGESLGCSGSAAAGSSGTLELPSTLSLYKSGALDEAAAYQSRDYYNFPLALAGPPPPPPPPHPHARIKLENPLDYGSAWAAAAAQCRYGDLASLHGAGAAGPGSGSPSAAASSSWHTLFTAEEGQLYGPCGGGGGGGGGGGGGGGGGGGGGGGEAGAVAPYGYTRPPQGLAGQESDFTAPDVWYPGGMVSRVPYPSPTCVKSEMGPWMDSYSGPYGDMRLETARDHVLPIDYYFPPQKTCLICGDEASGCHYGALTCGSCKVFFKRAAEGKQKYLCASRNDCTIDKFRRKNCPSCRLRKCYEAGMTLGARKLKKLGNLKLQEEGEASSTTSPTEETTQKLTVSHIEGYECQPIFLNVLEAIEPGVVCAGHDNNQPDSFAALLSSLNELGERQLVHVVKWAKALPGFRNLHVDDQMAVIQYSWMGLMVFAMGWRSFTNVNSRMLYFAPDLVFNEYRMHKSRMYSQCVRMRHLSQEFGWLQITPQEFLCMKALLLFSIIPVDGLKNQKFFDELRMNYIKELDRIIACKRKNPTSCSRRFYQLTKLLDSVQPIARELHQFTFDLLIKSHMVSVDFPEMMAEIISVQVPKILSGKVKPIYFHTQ

For the molecule `CC(C(=O)O)c1ccc(C(=O)c2ccccc2)s1` (stereo not drawn), the Potency entry in assay [1], in [2], in assay [3], in assay [4], in assay [5] and in assay [6] was “inactive” each time. The Potency result in assay [7], in assay [8], in [9], in [10], in assay [11] and in [12] was “inactive” in each case. The Potency entry in assay [13], in assay [16], in assay [17] and in assay [19] was “inactive” in each case. Besides, the Potency in [14] was 6.68 µM (active). Also, the molecule was classed as inactive in assay [15] and in assay [18].
Regarding `Cc1ccc(C(N)=O)cc1N`, the Potency result in assay [1], in [2], in [20], in assay [4], in assay [5] and in [6] was “inactive” in each case. Also, the Potency entry in assay [7], in assay [8], in assay [10], in assay [14], in [17] and in [19] was “inactive” in each case. Besides, the call in [15] and in assay [18] was inactive.
For the molecule `C=CC(C)(CCC=C(C)C)OC(=O)c1ccccc1` (stereo not drawn), the Potency result in [1], in assay [2], in [3], in assay [4], in assay [5] and in [7] was “inactive” throughout. Besides, the Potency entry in assay [8], in assay [9], in [10], in assay [14], in assay [16] and in assay [17] was “inactive” in each case. Moreover, the Potency entry in assay [19] is “inactive”. Also, the call in assay [15] and in assay [18] was inactive.
With `CC(C)=CCCC(C)CC=O` (stereo not drawn), the Potency entry in [1], in assay [2], in assay [3], in assay [5], in assay [6] and in assay [7] was “inactive” each time. For the same molecule, the Potency entry in assay [8], in [9], in assay [10], in assay [14], in assay [16] and in [17] was “inactive” throughout. Further, the Potency entry in [19] is “inactive”. The call in assay [15] and in assay [18] was inactive.
On to `CCCCC(CC)COCCCN` (stereo not drawn), for which the Potency entry in assay [1], in assay [2], in assay [20], in assay [5], in assay [6] and in assay [7] was “inactive” each time. Also, the Potency entry in assay [8], in assay [9], in assay [10], in assay [12], in assay [14] and in assay [16] was “inactive” each time. In addition, the Potency result in [17] and in [19] was “inactive” each time. In addition, the call in [15] and in [18] was inactive.
Turning to `CC(C)(C)c1cc(CO)cc(C(C)(C)C)c1O`, the Potency entry in [1], in assay [2], in assay [20], in assay [6], in [7] and in assay [8] was “inactive” in each case. Further, the Potency result in assay [9], in assay [10], in assay [14] and in [16] was “inactive” in each case. Besides, the molecule was classed as inactive in assay [15] and in assay [18].
Regarding `COc1ccc(OC)c(OC)c1`, the Potency result in assay [1], in assay [2], in assay [3], in assay [4], in assay [5] and in assay [6] was “inactive” in each case. The Potency result in assay [7], in assay [8], in assay [9], in assay [10], in assay [12] and in assay [14] was “inactive” throughout. For the same molecule, the Potency entry in assay [19] was “inactive”. In addition, the result in assay [15] and in assay [18] was inactive.
For `N#Cc1cc2ccccc2c2ccccc12`, the Potency result in [1], in assay [2], in assay [20], in assay [4], in assay [5] and in assay [6] was “inactive” throughout. The Potency result in assay [7], in [8], in [10], in [12], in [14] and in assay [16] was “inactive” throughout. In assay [19], the Potency result was “inactive”. Moreover, the molecule was classed as inactive in assay [15] and in [18].
On to `CC(C(=O)O)c1ccc(-c2ccccc2)c(F)c1` (stereo not drawn), for which the Potency entry in assay [1], in assay [3], in [4], in assay [5], in [6] and in assay [7] was “inactive” each time. In addition, the Potency result in assay [9], in [10], in [12], in assay [13], in assay [16] and in assay [17] was “inactive” throughout. In assay [19], the Potency result was “inactive”. In addition, the Potency in [2] is 54.9 µM (active); in [14], 43.3 µM (active). For the same molecule, the outcome in assay [15] and in assay [18] was inactive.
